Screening results from PubChem.
The list is not random: actives were taken first. Their share in the collection is about 9.3%.
NPC1 promoter act: NPC1 promoter activation; Huh7 NPC1 promoter luciferase reporter, 24 h; Potency, µM (series often up to 9.22 µM), usual class: activators; actives 2.4% (n = 320,000); also: nearly all actives have a fitted effect of over 60% in size
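Huh7 reporter cells (NPC1 promoter driving luciferase) are dosed with compound for 24 h at 37 °C, 5% CO2; luciferase detection reagent is then added and luminescence measured after 10 min at ambient temperature.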
Rab9 prom act: Rab9 promoter activation; AID 485297; Huh7 Rab9 promoter-luciferase reporter, luminescence, 24 h; actives 2.8% (n = 320,000); Potency, µM (highest dose often 9.22 µM), most hits filed as activators; also: nearly all actives have a fitted effect of over 60% in size
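Stable Rab9-luc Huh7, 1500 cells/well, 2 h settle; cmpd in DMSO, 24 h, 37 °C/5% CO2; luciferase reagent 10 min RT; luminescence.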
ELG1 genotoxic: genotoxicity induction in ELG1-luciferase HEK293T cells. Potency, µM (series often up to 46 µM), hits mostly activators. HEK293T ELG1-luciferase reporter, luminescence, 16 h. actives 1.3% (n = 330,000); also: nearly all actives have a fitted effect of over 60% in size
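Cells (2,000/well) expressing the ELG1-luciferase fusion are dosed by pin tool and kept 16 hr at 37 °C, 5% CO2. Signal comes from ONE-Glo luciferase reagent after 30 min at room temperature.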
FLuc counter: counter-screen for miR-21 project: firefly luciferase inhibitors or activators. actives 6.9% (n = 360,000). Potency, µM (titrated, usually from 57.5 µM), hits mostly inhibitors. P08659. purified FLuc, Km substrates, luminescence inhibition; also: nearly all actives have a fitted effect of over 55% in size
Target sequence (P08659 whole entry, looked up): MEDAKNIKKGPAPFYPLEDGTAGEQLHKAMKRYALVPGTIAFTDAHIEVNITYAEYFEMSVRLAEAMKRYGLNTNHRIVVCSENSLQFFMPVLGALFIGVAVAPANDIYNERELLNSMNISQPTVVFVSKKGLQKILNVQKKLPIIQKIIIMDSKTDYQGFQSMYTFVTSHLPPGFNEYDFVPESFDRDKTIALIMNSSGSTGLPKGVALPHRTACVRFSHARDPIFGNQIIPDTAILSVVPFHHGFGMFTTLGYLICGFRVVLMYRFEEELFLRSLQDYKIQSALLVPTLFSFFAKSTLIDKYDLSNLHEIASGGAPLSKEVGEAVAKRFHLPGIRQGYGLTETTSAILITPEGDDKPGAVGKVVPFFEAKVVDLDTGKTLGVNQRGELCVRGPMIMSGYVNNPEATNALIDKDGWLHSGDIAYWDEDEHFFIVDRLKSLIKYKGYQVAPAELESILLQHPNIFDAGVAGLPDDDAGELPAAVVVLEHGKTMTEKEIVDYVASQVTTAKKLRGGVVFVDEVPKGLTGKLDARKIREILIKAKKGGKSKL
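Purified P. pyralis luciferase (10nM final) with 10uM D-luciferin and 10uM ATP (Km levels) in 50mM Tris acetate pH 7.5, 10mM Mg acetate, 0.01% Tween-20, 0.05% BSA; qHTS 6-point titration, ~60 µM downward; luminescence read.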
ELG1 repair inh: blocks ELG1-dependent DNA repair in HEK293T cells. HEK293T ELG1-luciferase reporter, luminescence, 16 h; DNA damage induced by 5-fluorouridine. Potency, µM (doses to about 46.1 µM), usual class: inhibitors. actives 2.3% (n = 330,000); also: nearly all actives have a fitted effect of over 55% in size
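DMSO vehicle served as the neutral condition. Each well held 2,000 cells given 5-fluorouridine plus compound; after 16 hr at 37 °C/5% CO2, ONE-Glo was added and luciferase measured 30 min later.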
SMN2 splice enh: increases expression of the SMN2 splice variant; HEK293 SMN2-luciferase splicing reporter, luminescence, 30-36 h; Potency, µM (series often up to 46.1 µM), most hits filed as activators; actives 2.8% (n = 210,000); AID 1458; also: nearly all actives have a fitted effect of over 55% in size
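HEK293 cells carry an SMN2 […]–luciferase reporter in which exon 7 inclusion puts luciferase in frame. Cells were plated 10-12 h before compound addition, then incubated 30-36 h at 37C. ONE-Glo luminescence was read; sodium butyrate at 4.5 mM final served as control.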
Of the large screens only hits and unclear results are named; the others gave an inactive call. Calls follow the shape of the dose curve; as a rule, active = well fitted curve in the direction sought with a large enough effect; inconclusive = small, poorly fitted or top-dose-only effect, or another doubt; inactive = no such curve, though single readings can be large; an effect the other way counts as inactive or inconclusive.

CCc1ccc(Nc2nnc(SCC(=O)Nc3sccc3C(N)=O)s2)cc1	FLuc counter 2.1µM, ELG1 repair inh inconclusive, SMN2 splice enh inconclusive
CN(C)/N=C/c1ccc(OS(=O)(=O)c2ccccc2)cc1	NPC1 promoter act 3.5µM, Rab9 prom act 2.8µM, ELG1 genotoxic 8.2µM, FLuc counter 21µM, ELG1 repair inh inconclusive (no result: SMN2 splice enh)
CCCCc1ccc(NC(=O)c2ccc(NS(C)(=O)=O)cc2)cc1	none
COc1cc(NC(=O)C2CCCN(S(=O)(=O)c3ccc4c(c3)CCCN4C(C)=O)C2)cc(OC)c1 (stereo not given)	ELG1 repair inh 9.2µM (no result: SMN2 splice enh)
NS(=O)(=O)c1cccc(NC(=O)COC(=O)CCN2C(=O)c3ccccc3C2=O)c1	none (no result: SMN2 splice enh)
CC(OC(=O)c1cc2c(s1)CCCCC2)C(=O)NC(N)=O (stereo not given)	FLuc counter 24µM, ELG1 repair inh inconclusive
COc1ccc(-c2csc(Nc3ncccc3C)n2)cc1	NPC1 promoter act 1.8µM, Rab9 prom act 1.6µM, ELG1 genotoxic inconclusive, FLuc counter 5.4µM, ELG1 repair inh inconclusive, SMN2 splice enh 2.2µM
COc1ccc(O)c(-c2cc(-c3ccccc3Cl)[nH]n2)c1	ELG1 genotoxic inconclusive, FLuc counter 11µM (no result: SMN2 splice enh)
COC(=O)c1ccc(N2CCCCC2)c(N)c1	NPC1 promoter act inconclusive, Rab9 prom act 3.55µM, ELG1 genotoxic inconclusive, FLuc counter 10.7µM, ELG1 repair inh inconclusive, SMN2 splice enh 22.4µM
COc1ccccc1NC(=O)COc1ccccc1	ELG1 genotoxic inconclusive, FLuc counter inconclusive, ELG1 repair inh inconclusive
N/C(=N\OC(=O)/C=C/c1ccccc1)c1ccncc1	NPC1 promoter act 3.2µM, Rab9 prom act 1.8µM, ELG1 genotoxic inconclusive, FLuc counter 6µM, ELG1 repair inh inconclusive
CCC(C)(C)n1nnnc1C(c1ccc(C)cc1)N1CCN(C(=O)c2ccco2)CC1 (stereo not given)	none
CCOC(=O)c1cnc(SC)nc1Oc1cccc(NS(=O)(=O)c2ccc(Cl)cc2)c1	ELG1 repair inh 23µM
O=C(/C(=C(\O)c1ccccc1)c1nc2ccccc2[nH]1)c1ccccc1	none (no result: SMN2 splice enh)
Cc1ccc(COn2c(-c3ccc(Cl)cc3)nc3ccc([N+](=O)[O-])cc32)cc1	NPC1 promoter act inconclusive, Rab9 prom act inconclusive, FLuc counter 17µM, ELG1 repair inh inconclusive, SMN2 splice enh inconclusive
CCOC(=O)C1CCN(c2nc(C)cc(C)c2C#N)CC1	none
COc1ccc(C(=O)NC(=S)Nc2ccc(CN3CCOCC3)cc2)cc1Br	ELG1 repair inh 23µM (no result: SMN2 splice enh)
Cc1ccc(/C(C#N)=C\c2ccc(N3CCOCC3)o2)cc1	NPC1 promoter act 3.98µM, Rab9 prom act 3.16µM, ELG1 genotoxic 18.4µM, FLuc counter 23.9µM, ELG1 repair inh inconclusive, SMN2 splice enh 12.6µM
N#C/C(=C\c1cccs1)c1nc2ccccc2[nH]1	NPC1 promoter act inconclusive, Rab9 prom act inconclusive, ELG1 genotoxic inconclusive, FLuc counter 6.7µM, ELG1 repair inh inconclusive, SMN2 splice enh 7.9µM
Cc1ccc(-n2c(C)cc(C(=O)CSc3n[nH]c(N)n3)c2C)cc1	FLuc counter 9.5µM, ELG1 repair inh inconclusive
Nc1cccc(Oc2ccc3c(c2)C(=O)N(CC2CCCO2)C3=O)c1 (stereo not given)	NPC1 promoter act 1.58µM, Rab9 prom act 1µM, FLuc counter 23.9µM, ELG1 repair inh inconclusive (no result: SMN2 splice enh)
CC(=O)c1c(C)[nH]c(C(=O)OCC(=O)N2CC(=O)Nc3ccccc32)c1C	none
COc1ccc(/C=N/NC(=O)CCSc2nc3ccccc3s2)cc1OC	FLuc counter 21µM, ELG1 repair inh inconclusive
CCc1cccc(C)c1NS(=O)(=O)c1cc(-c2cc(C)no2)ccc1C	none (no result: NPC1 promoter act, Rab9 prom act, ELG1 genotoxic, ELG1 repair inh, SMN2 splice enh)
c1ccc(-c2csc3ncnc(-n4cnc5ccccc54)c23)cc1	none
CC1(C)CC(=O)C=C(Nc2ccc(F)c(Cl)c2)C1	none (no result: SMN2 splice enh)
COC(=O)c1ccc(N2CCC(C)CC2)c(N)c1	NPC1 promoter act inconclusive, Rab9 prom act inconclusive, ELG1 genotoxic 18.4µM, FLuc counter 12µM, ELG1 repair inh inconclusive
Cc1nc(SCC(=O)Nc2ccc(OCc3ccccc3)cc2)n[nH]1	Rab9 prom act inconclusive, FLuc counter 12µM, ELG1 repair inh inconclusive (no result: SMN2 splice enh)
Cc1cccc(NC(=S)N(CCc2ccncc2)C(C)C)c1C	none (no result: SMN2 splice enh)
COc1ccc(-c2cc(-c3ccccc3)n[nH]2)c(O)c1	NPC1 promoter act inconclusive, Rab9 prom act 2.2µM, ELG1 genotoxic 8.2µM, FLuc counter 6µM, ELG1 repair inh inconclusive, SMN2 splice enh 13µM
COc1ccc(NC(=O)COc2ccc(C)nc2[N+](=O)[O-])cc1S(N)(=O)=O	none (no result: SMN2 splice enh)
CCOc1ccc(N2C(=O)C3CCCN3C2=O)cc1 (stereo not given)	none
NC(=O)c1ccc[n+](Cc2cccc3ccccc23)c1	none
Cc1cccc(CNC(=O)c2ccc(Cn3c(SCc4cccc(F)c4)nc4cccnc43)cc2)c1	none (no result: NPC1 promoter act, Rab9 prom act, ELG1 genotoxic, ELG1 repair inh, SMN2 splice enh)
O=C(CN1CCN(CC(=O)Nc2ccccc2Cc2ccccc2)CC1)Nc1ccccc1Cl	ELG1 repair inh 26µM (no result: SMN2 splice enh)
CC(C)CCNC(=O)c1c[nH]c2ccc(S(=O)(=O)N3CCOCC3)cc2c1=O	none (no result: SMN2 splice enh)
CC(C)(C)C(=O)NNC(=O)CCCOc1ccc(Cl)cc1Cl	none
CSc1ccccc1C(=O)NCCc1ccc(S(=O)(=O)N2CCCCC2)cc1	none
CCN(CC)c1ccc(-c2nc3cnccc3n2C)cc1	NPC1 promoter act 4µM, Rab9 prom act 4µM, ELG1 genotoxic inconclusive, FLuc counter 4.8µM, ELG1 repair inh inconclusive, SMN2 splice enh inconclusive
N#C/C(=C/c1ccncc1)c1nc2ccccc2c(=O)[nH]1	FLuc counter inconclusive (no result: SMN2 splice enh)
CC1CCCCN1C(=O)COC(=O)Cc1c[nH]c2ccccc12 (stereo not given)	none (no result: NPC1 promoter act, Rab9 prom act, FLuc counter, SMN2 splice enh)
CSc1nc(-c2ccc(Cl)cc2)nn1S(=O)(=O)c1ccc(Cl)cc1	Rab9 prom act 3.5µM, ELG1 genotoxic inconclusive, ELG1 repair inh inconclusive, SMN2 splice enh 11µM
COc1ccc(NC(=O)CSc2nc3ccccc3nc2Cc2ccc(C)cc2)cc1Cl	none (no result: NPC1 promoter act, Rab9 prom act, ELG1 genotoxic, ELG1 repair inh, SMN2 splice enh)
COc1ccc(C2CC(c3ccccc3)=NN2C(=O)CN2CCN(Cc3ccccc3)CC2)cc1 (stereo not given)	ELG1 repair inh 18µM
CCOC(=O)c1n[nH]c(=O)c2ccccc12	none (no result: SMN2 splice enh)
Cc1cc(C(=O)O/N=C(\N)c2ccncc2)ccc1[N+](=O)[O-]	NPC1 promoter act inconclusive, Rab9 prom act 3.2µM, ELG1 genotoxic inconclusive, FLuc counter 17µM, ELG1 repair inh inconclusive (no result: SMN2 splice enh)
COC(=O)CSc1nnc(CNC(=O)c2ccccc2F)n1-c1ccc(F)cc1	none
N#C/C(=C/c1ccc(O)c(O)c1)c1nc2ccccc2[nH]1	FLuc counter 6.7µM, ELG1 repair inh inconclusive (no result: SMN2 splice enh)
COc1ccc(O)c(-c2cc(-c3cccs3)[nH]n2)c1	Rab9 prom act inconclusive, FLuc counter 21µM, ELG1 repair inh inconclusive, SMN2 splice enh inconclusive
COC(=O)C1CCN(C(=O)/C=C/c2ccccc2)CC1	NPC1 promoter act 1.4µM, Rab9 prom act 1µM, FLuc counter inconclusive, ELG1 repair inh inconclusive, SMN2 splice enh 14µM
Cc1cc(C)c(S(=O)(=O)N2CCN(C3CC(=O)N(c4ccccc4Cl)C3=O)CC2)c(C)c1 (stereo not given)	none (no result: NPC1 promoter act, Rab9 prom act, FLuc counter, SMN2 splice enh)
Cn1c(SCc2nc3ccccc3c(=O)[nH]2)nc2ccccc21	none
COc1ccc(-c2cc(C(=O)Nc3c(C)n(C)n(-c4ccccc4)c3=O)c3ccccc3n2)cc1	FLuc counter 15µM, ELG1 repair inh 16µM (no result: SMN2 splice enh)
